# A number with no mark means an inactive call. No rule for the calls is given here.
# System: Rolipram
# Assay: CYP450 and receptor off-target profile – biochemical, Ricerca HitProfilingScreen, selectivity assay for GPR7 antagonist project, late-stage follow-up (AID 504401)
# Settings: Ricerca radioligand binding and CYP450 panel, at 10 µM, stronger effect = higher value
compound,measurement,value
COc1ccc(Oc2c(Cl)cnn(-c3cc(C)cc(C)c3)c2=O)cc1,inhibition,22%

# Source: PubChem BioAssay AID504401 (The Scripps Research Institute Molecular Screening Center, 2011)
